This is an account of results in PubChem BioAssay (NCATS).

“And” between values parts separate entries of the source, which are not always exact repeats. Equal values may be shown once. Inconclusive results are not listed. The source made the active and inactive calls. Unless noted, the call rests on the fitted dose curve; in most records, active means well fitted curve in the direction sought with a large enough effect; inconclusive means small, poorly fitted or top-dose-only effect, or another doubt; inactive means no such curve, though single readings can be large; an effect the other way counts as inactive or inconclusive.

Assay [1] concerns the target Luciferin 4-monooxygenase (Photinus pyralis) (UniProt P08659). As to the kind of experiment: Biochemical firefly luciferase enzyme assay for NPC (AID 624030).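 Further: purified P. pyralis luciferase at 10 nM with luciferin and ATP substrate; 0% = DMSO and -100% = full luciferase inhibition by PTC124 control; nearly all actives have a fitted effect of over 70% in size.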 The gist of the method:
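Direct inhibition of firefly luciferase enzyme (10 nM final, 50 mM Tris Acetate) assessed by luminescence within 5 minutes. Percent activity scaled between DMSO and PTC124 positive control, with concentration-effect curves classified by fit quality and response.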

Assay [2] in a line: S16 Schwann cell viability assay (CellTiter-Glo assay) (AID 624031). Further: nearly all actives have a fitted effect of over 70% in size. Further: potency means the concentration at half of the fitted maximal effect. In outline: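 Native S16 rat Schwann cells in DMEM/10% FBS without phenol red were incubated overnight, then exposed to compounds for 24 h at 37 °C/5% CO2. Viability was read as ATP luminescence (CellTiter-Glo), normalized to no-cell wells and DMSO (0%).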
Assay [3] in a line: S16 Schwann cell PMP22 intronic element firefly luciferase assay (AID 624032). Further: nearly all actives have a fitted effect of over 30% in size. Further: potency means the concentration at half of the fitted maximal effect. The gist of the method:
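Luciferase reporter of PMP22 intronic-element expression in stably transfected S16 rat Schwann cells, read by ONE-Glo luminescence after 24 h compound exposure at 37 C. Activity scaled between DMSO (0%) and positive-control PTC124; concentration-effect curves quality-classified.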

Assay [4] is described as follows: S16 Schwann cell PMP22 intronic element beta-lactamase assay (AID 624044; calls by dose curve;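 further: 0% = DMSO and -100% = potassium clavulanate positive control; nearly all actives have a fitted effect of over 15% in size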). The gist of the method: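 Rat S16 Schwann cells with beta-Lac driven by a PMP22 intronic element, compound-treated 24 h at 37 °C. LiveBLAzer FRET B/G read: 460 nm normalized to potassium clavulanate vs DMSO; 535 nm FRET as viability; concentration-effect curves classified.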
Assay [5] in a line: qHTS of Trypanosoma Brucei Inhibitors: LOPAC Validation (AID 624147). Further: 0% is about no effect. In outline: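 TbPYK + substrate in 50 mM TEA pH 7.2, 100 mM KCl, 10 mM MgCl2, 0.05% BSA, 0.01% Tween-20; cpd pinned; ADP 130 uM final; 45 min RT; Kinase-Glo Plus 10 min; luminescence endpoint.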
In general terms: Quantitative high-throughput screening tests each substance at several concentrations.

Assay [6] addresses Glucagon-like peptide 1 receptor (Homo sapiens) (UniProt P43220). As to the kind of experiment: qHTS of GLP-1 Receptor Agonists: LOPAC Validation (AID 624148).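 Further: luminescence from a luciferase reporter switched on by cAMP; 0% is about no effect; higher luminescence signal means agonism.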 The gist of the method: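 Agonism scored as increased luciferase luminescence driven by cAMP in HEK293 clones carrying GLP-1R. Cells settled 12 hours, received compound for 4-6 hr at 37 deg C, 5% CO2, and were read after 12 min detection reagent at RT.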

A short description of assay [7]: qHTS of Nrf2 Activators: LOPAC Validation (AID 624149). Further: 0% is about no effect. The gist of the method: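 AREc32 cells carrying an ARE-driven firefly luciferase were grown overnight in OPTI-MEM with 5% FBS, then exposed to compounds for 24 hr at 37 deg C. Luciferase signal was read after 30 min with Steady-Glo at RT.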
Assay [8] in a line: qHTS assay for small molecule agonists of the antioxidant response element (ARE) signaling pathway (AID 651741; active means well fitted activation curve with a large enough effect in the signal ratio; the % refers to the signal ratio; further: % of control where 0% means no effect). The gist of the method: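 Seeding 2,000 ARE-bla HepG2 cells per well preceded a 5 h incubation at 37 C/5% CO2 and a 16 h compound exposure at 37 C. Beta-lactamase reporter activity was then quantified by fluorescence after 2 h with LiveBLAzer B/G FRET substrate.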

Assay [9] can be described thus: qHTS assay for small molecule activators of the p53 signaling pathway (AID 651743; active means well fitted activation curve with a large enough effect in the signal ratio, not every such curve was filed as active; the % refers to the signal ratio; further: % of control where 0% means no effect). The conditions noted are these: HCT-116 p53RE-bla, beta-lactamase FRET ratio, 16 h; stronger effect = higher value. The gist of the method:
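Screen for p53 pathway agonists uses stably transfected p53RE-bla HCT-116 cells, 4,000 per well, treated 16 h at 37 C with compounds in DMSO.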

Assay [10] can be described thus: qHTS Assay for Identification of Small Molecule Agonists for NFkB Signaling Pathway. (AID 624478). Further: 0% is about no effect. In outline:
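NFkB-bla ME-180 cells (beta-lactamase reporter under NFkB response element) were plated overnight, treated with compound plus TNF alpha at 10 pM final (its EC50) for 5 hrs at 37 C, then loaded with LiveBLAzer substrate for 2 hrs.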

The nature of assay [11]: Cell Proliferation Assay against the TMD8 Cell Line (AID 651645).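 Further: cells exposed to compound for 48 h before reading.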 Particulars: TMD8 DLBCL cell line proliferation/viability; at 46.1 µM (top of the series). In outline:
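Luminescent ATP read-out (CellTiter-Glo, 15 min RT) after 48 h compound exposure of log-growing TMD8 cells at 37C; percent activity scaled between DMSO as 100% and 9.2 uM bortezomib final as 0%.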

A short description of assay [12]: Cell Proliferation Assay against the HBL1 Cell Line (AID 651646).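 Further: cells exposed to compound for 48 h before reading.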 Particulars: HBL1 DLBCL cells; at 46.1 µM (top of the series). In outline:
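Luminescent ATP read-out (CellTiter-Glo) after 48 h compound exposure of HBL1 cells at 37 °C; percent activity was scaled between DMSO as 100% and 9.2 uM bortezomib (final) as 0%.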

A short description of assay [13]: Cell Proliferation Assay against the TMD8 Cell Line (Caspase readout at 8 hrs) (AID 651713). Further: potency means the concentration at half of the fitted maximal effect. In outline: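 TMD8 cells (500/well) in phenol red-free RPMI with 5% FBS were treated with compounds for 8 h at 37C, 5% CO2. Caspase-Glo 3/7 luminescence was read after 15 min at room temperature and normalised to DMSO (0%) and 9.2 uM bortezomib (100%).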
The target of assay [14] is Glutaminase kidney isoform, mitochondrial (Homo sapiens) (UniProt O94925). As to the kind of experiment: qHTS for Inhibitors of Glutaminase (GLS): LOPAC Validation (AID 624146).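 Further: glutamate product detected by oxidase and peroxidase coupled Amplex red fluorescence gain; on the % scale 0 is the no-effect control and ±100 the full control effect; nearly all actives have a fitted effect of over 60% in size.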 In outline:
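Two-point fluorescence kinetic (t0, 30 min RT) for hKGA; glutamate detected via glutamate oxidase–HRP–Amplex Red. Substrate: 1 mM L-glutamine solution; buffer 45 mM KH2PO4, pH 8.2.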

Assay [15] in a line: HTS Assay for Allosteric Antagonists of the Human D2 Dopamine Receptor: Hit Validation in HTRF (AID 624455).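 Further: stable D1 dopamine receptor cell line scored for blocking the D1 response; on the % scale 0 is the no-effect control and ±100 the full control effect.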 In outline:
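Hits were examined in an HTRF assay using cells stably expressing the D1 dopamine receptor, scoring inhibition of the D1-mediated response. The preceding primary screen tracked calcium flux after an EC80 dopamine addition in force-coupled, inducible Hek293 Trex D2 cells.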

A short description of assay [16]: Cytotoxicity counterscreen for NFkB agonists and antagonists (AID 624476).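 Further: potency means the concentration at half of the fitted maximal effect; cells exposed to compound for 48 hours.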
Assay [17] can be described thus: qHTS Assay for Identification of Small Molecule Antagonists for NFkB Signaling Pathway. (AID 624479; calls by dose curve;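 further: pathway stimulated with TNF alpha; potency means the concentration at half of the fitted maximal effect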).
Assay [18] can be described thus: Cell Proliferation Assay against the TMD8 Cell Line (Caspase readout at 16 hrs) (AID 651712). In outline:
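Apoptotic response of TMD8 cells was judged from caspase 3/7 activation following a 16 hour compound incubation at 37 °C. Luminescent signal was converted to percent activity, with DMSO set as 0% and 9.2 uM final bortezomib as 100%.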

Chain of Glucagon-like peptide 1 receptor (Homo sapiens) (P43220 whole entry, looked up): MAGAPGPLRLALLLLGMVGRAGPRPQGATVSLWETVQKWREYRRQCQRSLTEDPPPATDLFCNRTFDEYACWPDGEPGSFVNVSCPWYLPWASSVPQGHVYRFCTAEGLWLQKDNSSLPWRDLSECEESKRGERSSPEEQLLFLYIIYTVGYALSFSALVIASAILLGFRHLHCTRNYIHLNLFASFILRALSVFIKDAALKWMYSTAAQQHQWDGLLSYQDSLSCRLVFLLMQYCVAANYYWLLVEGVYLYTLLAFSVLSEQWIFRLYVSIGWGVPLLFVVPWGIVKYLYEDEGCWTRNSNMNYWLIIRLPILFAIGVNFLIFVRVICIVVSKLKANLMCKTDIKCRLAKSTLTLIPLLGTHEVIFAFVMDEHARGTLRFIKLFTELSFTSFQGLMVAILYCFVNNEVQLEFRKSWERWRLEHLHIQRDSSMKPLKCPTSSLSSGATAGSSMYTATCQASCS
Chain of Luciferin 4-monooxygenase (Photinus pyralis) (P08659 whole entry, looked up): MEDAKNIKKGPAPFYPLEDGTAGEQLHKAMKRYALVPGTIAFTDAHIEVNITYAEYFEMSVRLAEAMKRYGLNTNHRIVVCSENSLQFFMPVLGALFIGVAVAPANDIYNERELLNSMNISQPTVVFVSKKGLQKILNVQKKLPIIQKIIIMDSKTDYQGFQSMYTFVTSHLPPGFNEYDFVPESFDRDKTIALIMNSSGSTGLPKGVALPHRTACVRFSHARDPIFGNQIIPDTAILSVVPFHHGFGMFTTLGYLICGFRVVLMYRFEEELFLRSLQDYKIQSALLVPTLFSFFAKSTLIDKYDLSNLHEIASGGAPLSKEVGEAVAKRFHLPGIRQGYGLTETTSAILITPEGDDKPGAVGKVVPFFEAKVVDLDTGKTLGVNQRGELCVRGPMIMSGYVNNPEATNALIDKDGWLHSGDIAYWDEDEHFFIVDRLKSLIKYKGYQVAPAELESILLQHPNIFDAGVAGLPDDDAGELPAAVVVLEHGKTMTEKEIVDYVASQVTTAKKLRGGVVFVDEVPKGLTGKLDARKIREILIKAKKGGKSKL
Chain of Glutaminase kidney isoform, mitochondrial (Homo sapiens) (O94925 whole entry, looked up, canonical isoform): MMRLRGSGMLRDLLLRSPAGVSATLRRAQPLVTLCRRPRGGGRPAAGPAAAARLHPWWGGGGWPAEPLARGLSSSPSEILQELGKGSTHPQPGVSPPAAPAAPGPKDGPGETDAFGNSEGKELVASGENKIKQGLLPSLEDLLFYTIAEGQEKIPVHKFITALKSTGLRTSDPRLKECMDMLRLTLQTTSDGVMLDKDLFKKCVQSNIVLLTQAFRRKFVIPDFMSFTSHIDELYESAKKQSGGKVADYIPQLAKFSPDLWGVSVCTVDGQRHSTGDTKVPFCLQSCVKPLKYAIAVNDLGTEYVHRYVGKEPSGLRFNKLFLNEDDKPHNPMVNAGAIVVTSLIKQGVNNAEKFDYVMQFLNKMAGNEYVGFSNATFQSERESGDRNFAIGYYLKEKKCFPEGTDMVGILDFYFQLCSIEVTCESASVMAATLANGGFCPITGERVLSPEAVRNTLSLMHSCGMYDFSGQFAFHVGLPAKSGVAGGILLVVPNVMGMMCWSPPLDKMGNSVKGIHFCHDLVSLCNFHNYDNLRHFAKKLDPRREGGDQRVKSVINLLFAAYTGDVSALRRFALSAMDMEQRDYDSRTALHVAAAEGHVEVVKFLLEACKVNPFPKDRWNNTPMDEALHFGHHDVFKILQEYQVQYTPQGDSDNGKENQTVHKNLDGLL

In the case of `CC(C)OC(=O)OCOP(=O)(CO[C@H](C)Cn1cnc2c(N)ncnc21)OCOC(=O)OC(C)C`, the Potency entry in [1] was “inactive”.
Same read-out and setting: the entry for `CCCCc1oc2ccc(NS(C)(=O)=O)cc2c1C(=O)c1ccc(OCCCN(CCCC)CCCC)cc1` is “inactive”.
In the case of `CC(N)C12CC3CC(CC(C3)C1)C2` (configuration not stated), the Potency entry in assay [1] and in assay [2] was “inactive” each time.
As to `COC(=O)Nc1nc2ccc(S(=O)c3ccccc3)cc2[nH]1` (configuration not stated), the Potency entry in assay [1] was “inactive”.
Regarding `CCCc1cc(C(N)=S)ccn1`, the Potency result in assay [1], in assay [2] and in [3] was “inactive” in each case.
For the compound `C1CCC(C(CC2CCCCN2)C2CCCCC2)CC1` (configuration not stated), in [1], the Potency entry was “inactive”. Also, the Potency in assay [2] is 18.1 µM (active); in assay [3], 32.2 µM (active).
In the same order, the values of `O=P(O)(O)C(O)(Cc1cccnc1)P(=O)(O)O` are “inactive”, “inactive” and “inactive”.
As to `O=NN(CCCl)C(=O)NC1CCCCC1`, the Potency result in assay [1], in [2], in [3] and in assay [4] was “inactive” throughout.
With `Cc1cccc(N(C)C(=S)Oc2ccc3ccccc3c2)c1`, the Potency entry in [1] and in assay [2] was “inactive” throughout.
For `CC(C)(Sc1cc(C(C)(C)C)c(O)c(C(C)(C)C)c1)Sc1cc(C(C)(C)C)c(O)c(C(C)(C)C)c1`, the Potency result in [1] and in assay [2] was “inactive” throughout.
Turning to `CC(C)OC(=O)C(C(=O)OC(C)C)=C1SC=CS1`, the Potency entry in assay [1], in [2], in [3] and in [4] was “inactive” in each case.
Take `CC1=C(C(=O)O)N2C(=O)[C@@H](NC(=O)C(N)c3ccccc3)[C@H]2SC1` (some centres not stated): the result in assay [5], in [6] and in assay [7] was inactive.
`Cc1noc(NS(=O)(=O)c2ccc(N)cc2)c1C`: the Potency entry in assay [1], in [2] and in [8] was “inactive” each time. In addition, the activation in [9] is -3.81% (inactive) and -3.88% (inactive).
As to `NC1(c2ccc(-c3nc4ccn5c(=O)[nH]nc5c4cc3-c3ccccc3)cc2)CCC1`, the Potency entry in assay [1] is “inactive”. In addition, in assay [10], the compound was called inactive. In addition, the viability (% of control) in assay [11] is -0.504%. In addition, in [12], the viability, percent of control turned out to be 1.05%. Also, in assay [13], the Potency is 26.4 µM (active).
With `CCOc1cc(N)c(Cl)cc1C(=O)NCC1CN(Cc2ccc(F)cc2)CCO1` (configuration not stated), the Potency entry in assay [2], in assay [3] and in [4] was “inactive” in each case.
Take `CN1CCCC(n2nc(Cc3ccc(Cl)cc3)c3ccccc3c2=O)CC1` (configuration not stated): the Potency entry in assay [1] and in assay [4] was “inactive” in each case.
Regarding `Cc1ccc(S(=O)(=O)N[C@@H](Cc2ccccc2)C(=O)CCl)cc1`, the compound was classed as inactive in assay [14], in assay [5], in [6] and in assay [7]. Besides, the Potency result in assay [15] was “inactive”.
`CN(Cc1cc(Br)cc(Br)c1N)C1CCCCC1`: the Potency entry in [1] is “inactive”. Moreover, the Potency in assay [3] was 36.1 µM (active).
Take `CCCCS(=N)(=O)CCC(N)C(=O)O` (configuration not stated): the compound was classed as inactive in assay [14], in assay [5], in assay [6] and in assay [7]. Moreover, in assay [15], the Potency entry is “inactive”.
As to `CC[C@H](NC(C)C)[C@H](O)c1ccc(O)c2[nH]c(=O)ccc12`, the Potency entry in assay [1], in assay [2] and in assay [4] was “inactive” each time.
Turning to `NC(=O)c1ccc2[nH]ccc2c1`, the compound was classed as inactive in assay [14], in [5], in assay [6] and in [7]. In assay [15], the Potency entry is “inactive”.
For the compound `CC(C)C[C@H](NC(=O)[C@H](CCc1ccccc1)NC(=O)CN1CCOCC1)C(=O)N[C@@H](Cc1ccccc1)C(=O)N[C@@H](CC(C)C)C(=O)[C@@]1(C)CO1`, in assay [1], the Potency entry is “inactive”. The results for the Potency in [16] and in assay [17] were 0.148 µM (active) and 0.0033 µM (active), respectively. Also, the outcome in [10] was inactive. For the same compound, the viability (% of control) in assay [11] came to 3.43%. The viability, percent of control in assay [12] was 3.69%.
For the compound `COc1cc2c(Nc3ccc(Br)cc3F)ncnc2cc1OCC1CCN(C)CC1`, the Potency result in assay [1] was “inactive”. Moreover, the values for the Potency in assay [2], in assay [3] and in assay [16] were 20.3 µM (active), 9.07 µM (active) and 26.4 µM (active), respectively. Moreover, the result in assay [10] and in assay [18] was inactive. Moreover, the viability (% of control) in assay [11] is 8.14%. Besides, the viability, percent of control in assay [12] was determined as 4.03%.
Regarding `O=C(O)c1cn(C2CC2)c2cc(N3CCNCC3)c(F)cc2c1=O`, in assay [2], the Potency result is “inactive”.
Take `C[C@@H](NCCCc1cccc(C(F)(F)F)c1)c1cccc2ccccc12`: the Potency result in assay [1] and in assay [4] was “inactive” in each case. For the same compound, the Potency in [2] is 12.8 µM (active); in assay [3], 14.4 µM (active).
